# Measured values reported in ChEMBL document CHEMBL2218924, “A broad activity screen in support of a chemogenomic map for kinase signalling research and drug discovery” (Biochem J, 2013).
# Key:
# [1] = target: Tyrosine-protein kinase SYK (Homo sapiens) (UniProt P43405); details: at 10 µM
# [2] = target: T1, Mitogen-activated protein kinase kinase kinase 7 (Homo sapiens) (UniProt O43318); details: at 1 µM
# T1 sequence (whole entry): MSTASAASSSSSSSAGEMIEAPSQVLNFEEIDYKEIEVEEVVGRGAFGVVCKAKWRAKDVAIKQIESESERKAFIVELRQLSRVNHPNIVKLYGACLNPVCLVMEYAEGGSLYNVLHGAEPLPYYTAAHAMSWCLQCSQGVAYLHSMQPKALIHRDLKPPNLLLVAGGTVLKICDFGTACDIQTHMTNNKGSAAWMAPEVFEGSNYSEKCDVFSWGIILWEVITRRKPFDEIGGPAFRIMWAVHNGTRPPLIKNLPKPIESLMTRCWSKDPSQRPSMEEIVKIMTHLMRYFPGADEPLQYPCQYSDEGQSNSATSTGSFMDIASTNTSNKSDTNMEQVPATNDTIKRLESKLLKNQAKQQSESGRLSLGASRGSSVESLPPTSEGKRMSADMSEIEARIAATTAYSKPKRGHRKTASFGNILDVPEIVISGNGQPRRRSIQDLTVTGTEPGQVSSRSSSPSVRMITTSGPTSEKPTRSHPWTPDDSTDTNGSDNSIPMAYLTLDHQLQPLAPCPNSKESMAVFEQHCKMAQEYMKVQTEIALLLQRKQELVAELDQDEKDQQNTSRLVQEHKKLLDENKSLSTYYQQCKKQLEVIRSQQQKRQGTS
# [3] = target: T1, Mitogen-activated protein kinase kinase kinase 7 (Homo sapiens); details: at 10 µM
# [4] = target: T2, Serine/threonine-protein kinase TAO1 (Homo sapiens) (UniProt Q7L7X3); details: at 1 µM
# T2 sequence (whole entry): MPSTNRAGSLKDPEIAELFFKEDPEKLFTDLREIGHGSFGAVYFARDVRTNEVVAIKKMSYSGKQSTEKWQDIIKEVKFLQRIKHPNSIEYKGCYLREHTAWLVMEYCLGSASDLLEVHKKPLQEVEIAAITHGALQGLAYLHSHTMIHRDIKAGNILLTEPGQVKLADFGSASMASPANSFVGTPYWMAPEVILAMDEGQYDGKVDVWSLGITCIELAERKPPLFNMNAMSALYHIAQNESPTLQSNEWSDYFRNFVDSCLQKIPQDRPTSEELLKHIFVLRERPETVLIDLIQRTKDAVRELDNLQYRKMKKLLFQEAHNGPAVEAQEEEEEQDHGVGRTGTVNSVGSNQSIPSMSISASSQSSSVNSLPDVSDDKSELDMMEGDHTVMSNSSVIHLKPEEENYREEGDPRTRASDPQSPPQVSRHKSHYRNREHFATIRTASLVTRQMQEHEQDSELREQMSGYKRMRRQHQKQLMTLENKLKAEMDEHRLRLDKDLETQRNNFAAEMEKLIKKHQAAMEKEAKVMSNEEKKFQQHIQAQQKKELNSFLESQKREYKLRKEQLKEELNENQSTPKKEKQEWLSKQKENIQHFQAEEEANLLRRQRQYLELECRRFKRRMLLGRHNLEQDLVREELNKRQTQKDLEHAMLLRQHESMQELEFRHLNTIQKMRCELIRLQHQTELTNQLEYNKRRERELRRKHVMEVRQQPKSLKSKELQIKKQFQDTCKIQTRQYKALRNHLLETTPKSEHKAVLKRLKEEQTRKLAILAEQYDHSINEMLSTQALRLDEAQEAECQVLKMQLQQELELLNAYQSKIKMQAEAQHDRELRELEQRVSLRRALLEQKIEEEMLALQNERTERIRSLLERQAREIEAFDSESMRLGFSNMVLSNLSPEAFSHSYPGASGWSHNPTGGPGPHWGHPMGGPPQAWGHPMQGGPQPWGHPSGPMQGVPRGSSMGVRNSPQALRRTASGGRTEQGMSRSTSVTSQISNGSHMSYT
# [5] = target: T2, Serine/threonine-protein kinase TAO1 (Homo sapiens); details: at 10 µM
# [6] = target: T3, Serine/threonine-protein kinase TAO2 (Homo sapiens) (UniProt Q9UL54); details: at 1 µM
# T3 sequence (whole entry): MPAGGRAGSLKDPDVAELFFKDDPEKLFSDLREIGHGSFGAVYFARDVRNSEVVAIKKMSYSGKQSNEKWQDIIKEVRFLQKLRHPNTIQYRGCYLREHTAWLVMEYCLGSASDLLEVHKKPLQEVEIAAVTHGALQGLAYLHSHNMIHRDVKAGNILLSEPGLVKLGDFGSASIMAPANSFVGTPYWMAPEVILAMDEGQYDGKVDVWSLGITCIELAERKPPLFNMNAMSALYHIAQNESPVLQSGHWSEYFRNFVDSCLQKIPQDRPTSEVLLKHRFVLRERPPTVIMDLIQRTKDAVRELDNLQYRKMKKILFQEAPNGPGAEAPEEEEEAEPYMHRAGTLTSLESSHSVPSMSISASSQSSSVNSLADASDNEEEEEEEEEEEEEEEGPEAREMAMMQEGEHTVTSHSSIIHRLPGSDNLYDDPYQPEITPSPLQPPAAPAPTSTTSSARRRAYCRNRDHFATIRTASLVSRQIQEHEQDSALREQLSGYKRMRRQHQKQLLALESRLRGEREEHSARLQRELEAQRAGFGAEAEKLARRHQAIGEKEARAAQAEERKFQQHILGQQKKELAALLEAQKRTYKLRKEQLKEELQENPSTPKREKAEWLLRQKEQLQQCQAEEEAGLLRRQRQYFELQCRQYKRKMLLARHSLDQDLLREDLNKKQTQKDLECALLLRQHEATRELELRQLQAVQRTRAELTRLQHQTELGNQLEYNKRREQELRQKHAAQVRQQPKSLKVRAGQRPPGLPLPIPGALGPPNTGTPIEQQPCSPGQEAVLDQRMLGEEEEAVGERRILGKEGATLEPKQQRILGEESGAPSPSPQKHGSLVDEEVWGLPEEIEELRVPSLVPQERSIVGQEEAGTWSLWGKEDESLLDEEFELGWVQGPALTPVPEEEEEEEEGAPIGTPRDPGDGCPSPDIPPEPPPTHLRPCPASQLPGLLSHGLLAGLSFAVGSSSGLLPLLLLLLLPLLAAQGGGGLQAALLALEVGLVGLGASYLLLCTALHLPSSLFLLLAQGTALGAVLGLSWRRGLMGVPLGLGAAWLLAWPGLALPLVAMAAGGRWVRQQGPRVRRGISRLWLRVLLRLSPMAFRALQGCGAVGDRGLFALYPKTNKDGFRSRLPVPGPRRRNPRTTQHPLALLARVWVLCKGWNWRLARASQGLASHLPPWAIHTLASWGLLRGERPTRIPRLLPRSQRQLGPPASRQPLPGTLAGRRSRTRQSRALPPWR
# [7] = target: T3, Serine/threonine-protein kinase TAO2 (Homo sapiens); details: at 10 µM
# [8] = target: T4, Serine/threonine-protein kinase TAO3 (Homo sapiens) (UniProt Q9H2K8); details: at 1 µM
# T4 sequence (whole entry): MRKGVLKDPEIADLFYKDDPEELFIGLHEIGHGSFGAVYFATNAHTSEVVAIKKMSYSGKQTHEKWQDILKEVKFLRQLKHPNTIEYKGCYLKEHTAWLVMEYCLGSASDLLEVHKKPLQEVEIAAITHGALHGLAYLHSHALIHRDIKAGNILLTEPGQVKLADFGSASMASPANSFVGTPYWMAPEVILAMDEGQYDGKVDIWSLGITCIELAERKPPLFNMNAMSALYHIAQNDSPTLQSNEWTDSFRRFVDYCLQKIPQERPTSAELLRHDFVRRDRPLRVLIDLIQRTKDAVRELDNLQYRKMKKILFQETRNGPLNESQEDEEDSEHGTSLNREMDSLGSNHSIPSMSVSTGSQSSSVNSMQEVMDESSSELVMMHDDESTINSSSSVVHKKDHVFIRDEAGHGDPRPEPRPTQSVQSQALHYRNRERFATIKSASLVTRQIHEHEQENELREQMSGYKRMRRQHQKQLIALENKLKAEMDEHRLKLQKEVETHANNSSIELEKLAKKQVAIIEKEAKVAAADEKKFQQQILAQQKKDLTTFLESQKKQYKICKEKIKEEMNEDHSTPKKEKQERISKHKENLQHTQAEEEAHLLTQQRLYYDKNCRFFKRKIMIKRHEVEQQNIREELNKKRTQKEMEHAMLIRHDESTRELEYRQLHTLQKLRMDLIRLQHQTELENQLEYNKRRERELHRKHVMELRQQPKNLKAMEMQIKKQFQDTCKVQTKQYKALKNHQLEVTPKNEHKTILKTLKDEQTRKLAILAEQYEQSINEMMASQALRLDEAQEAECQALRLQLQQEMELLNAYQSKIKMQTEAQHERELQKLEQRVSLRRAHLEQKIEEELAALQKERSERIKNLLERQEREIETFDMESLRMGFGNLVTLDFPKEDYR
# [9] = target: T4, Serine/threonine-protein kinase TAO3 (Homo sapiens); details: at 10 µM
# [10] = target: T5, Serine/threonine-protein kinase TBK1 (Homo sapiens) (UniProt Q9UHD2); details: at 1 µM
# T5 sequence (whole entry): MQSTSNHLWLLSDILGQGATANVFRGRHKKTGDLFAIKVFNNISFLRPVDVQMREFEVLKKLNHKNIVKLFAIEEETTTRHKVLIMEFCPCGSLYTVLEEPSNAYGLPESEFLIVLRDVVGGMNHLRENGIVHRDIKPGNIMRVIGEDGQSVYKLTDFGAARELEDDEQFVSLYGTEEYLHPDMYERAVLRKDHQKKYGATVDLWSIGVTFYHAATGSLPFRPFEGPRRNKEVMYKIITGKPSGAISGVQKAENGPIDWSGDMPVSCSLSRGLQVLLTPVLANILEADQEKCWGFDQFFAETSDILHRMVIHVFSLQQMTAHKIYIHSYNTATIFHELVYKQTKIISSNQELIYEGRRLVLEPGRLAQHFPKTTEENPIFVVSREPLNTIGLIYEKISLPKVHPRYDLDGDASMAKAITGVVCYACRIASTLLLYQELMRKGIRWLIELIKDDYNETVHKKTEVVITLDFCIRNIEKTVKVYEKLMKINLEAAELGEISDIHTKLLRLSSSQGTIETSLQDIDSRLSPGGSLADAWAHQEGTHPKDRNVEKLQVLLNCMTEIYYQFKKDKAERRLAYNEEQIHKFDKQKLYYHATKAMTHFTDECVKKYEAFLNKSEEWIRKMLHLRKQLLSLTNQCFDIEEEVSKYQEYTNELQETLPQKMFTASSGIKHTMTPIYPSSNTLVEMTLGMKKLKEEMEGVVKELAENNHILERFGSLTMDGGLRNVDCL
smiles,measurement,setting,value
CC(C)n1cnc2/c(=N/c3cccc(Cl)c3)nc(NCCO)[nH]c21,residual activity,[1],56%
same,residual activity,[2],77%
same,residual activity,[3],24%
same,residual activity,[4],87%
same,residual activity,[5],59%
same,residual activity,[6],70%
same,residual activity,[7],63%
same,residual activity,[8],93%
same,residual activity,[9],54%
same,residual activity,[10],57%
